CYP2C19 activ: cytochrome P450 2C19 (human) activation | recombinant CYP2C19, luciferin-H EGE luminescence; stronger effect = higher value; 0 = fully inhibited enzyme, 1 = untreated enzyme | activation factor at 5 µM | 96,000 tested, under 10 active | AID 1025;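 active = activation factor of at least 2 at 5 µM in the primary screen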
CYP2C19 inhib: human CYP2C19 inhibition; CYP2C19 Supersomes, luciferin-H EGE luminescence, 30 min; inhibition, % at 5 µM; 96,000 tested, 21% active; AID 778;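 active = CYP2C19 inhibition above a set limit at 5 µM in the primary screen, cut at about 50% in these data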
Cav32 inh: inhibitors of human Cav3.2 T-type calcium channel | O95180 | Cav3.2-expressing cells, Fluo-4 calcium fluorescence FDSS; stronger effect = lower value | B-score at 10 µM | 100,000 tested, 4% active;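 active = single-dose well whose peak fluorescence ratio is a statistical outlier from its plate by either plate-standardised score or position-corrected B-score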
CYP2C9 inh: human CYP2C9 inhibition. P11712. CYP2C9 Supersomes, luciferin-H conversion, luminescence. inhibition, % at 5 µM. 96,000 tested, 20% active;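 active = blocking of liver enzyme CYP2C9 beyond about 50% at 5 µM, limit read from the data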
CYP2C9 activ: CYP2C9 (human) activation; P11712; activation factor at 5 µM; recombinant CYP2C9, luciferin-H conversion, luminescence; stronger effect = higher value; factor 1 = untreated enzyme, 0 = blocked; AID 1024; 96,000 tested, 1.4% active;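 active = activation factor of 2 or more for CYP2C9 at a 5 µM dose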
Each line names hits and unclear results; the compound was inactive in the other large screens. Rows were chosen to be rich in hits. Some 27% of all compounds tested hit in one or more screens of this group.

CCOCCCNC(=O)N[C@@H](C)C(=O)OC	none
Cc1ccc(Cl)c2c1NC(=O)C2(O)CC(=O)c1ccc(F)cc1 (stereo not drawn)	none
CC(C)c1cc(C(F)(F)F)n2nc(C(=O)Nc3ccc4c(c3)OCO4)cc2n1	none
COc1ccc(N(CC(=O)N2CCc3ccccc3C2)S(=O)(=O)c2c(C)nn(C)c2C)cc1	CYP2C19 inhib 91, CYP2C9 inh 64
CC1(C)Cc2c(C#N)c(NCCN3CCOCC3)nc(-c3ccco3)c2CO1	none
O=C(O)CCCNc1ccc(S(=O)(=O)Nc2ccccc2C(=O)O)cc1C(=O)O	none
COc1ccc(N=c2sc3ccccc3n2C)cc1	CYP2C19 inhib 51
Cc1ccccc1COCCN1CCN(S(=O)(=O)c2ccccc2)CCC1=O	none (no result: CYP2C19 activ, CYP2C19 inhib, CYP2C9 inh, CYP2C9 activ)
CSc1ccccc1NC(=O)Nc1ccc(Cl)cc1	CYP2C19 inhib 85.0, CYP2C9 inh 52.6
COc1ccc(Cl)cc1N(CC(=O)N1CCN(Cc2ccccc2)CC1)S(C)(=O)=O	CYP2C19 inhib 55
CCCCSc1nc(C)c(CC(=O)O)c(=O)[nH]1	none
COc1ccccc1N(CC(=O)NCc1ccccc1)S(C)(=O)=O	none
C=CCOC(=O)C1=C(C)Nc2nc3ccccc3n2C1c1ccncc1 (stereo not drawn)	CYP2C19 inhib 62, CYP2C9 inh 58
COc1ccc(NC(=O)CSc2ncn[nH]2)c([N+](=O)[O-])c1	none
O=C(COC(=O)C12CC3CC(CC(O)(C3)C1)C2)Nc1ccccc1OC(F)F	none
Cn1c(=O)[nH]c(=O)c2c1nc(N1CCN(Cc3ccccc3)CC1)n2CCCc1ccccc1	CYP2C19 inhib 87.6
CCOc1ccc(N(CC(=O)NC2CCCC2)S(=O)(=O)c2c(C)[nH]c(=O)[nH]c2=O)cc1	none
Cc1cc(C)n2c(SCc3ccccc3Cl)nnc2n1	CYP2C9 activ 2.8
COC(=O)c1cc(Br)c(=O)n(CC(C)C)c1	none
COc1ccc(OC)c(C2CC(=O)NC(SC)=C2C#N)c1 (stereo not drawn)	CYP2C9 inh 64 (no result: Cav32 inh)
O=S(=O)(CCSc1nc2ccccc2o1)c1nc2ccccc2s1	CYP2C19 inhib 82, CYP2C9 inh 89
COc1ccc(-c2nnc(SC(C)C(=O)Nc3cccc(Cl)c3)o2)cc1 (stereo not drawn)	CYP2C9 inh 61
CN1CCN(C(=O)C2=C[C@H](C(C)(C)C)C[C@H](OCCCCO)O2)CC1	none (no result: CYP2C19 activ, CYP2C19 inhib, CYP2C9 inh, CYP2C9 activ)
CCOc1ccc(NC(=O)C2CCCCN2S(=O)(=O)c2ccccc2)cc1 (stereo not drawn)	CYP2C19 inhib 75.1
Cc1c(OC(=O)CNC(=O)OC(C)(C)C)ccc2c3c(c(=O)oc12)CCC3	CYP2C9 activ 2.7
Cc1ccccc1-n1c(=O)cc(NCC2CCCO2)[nH]c1=O (stereo not drawn)	none (no result: CYP2C19 activ, CYP2C19 inhib, CYP2C9 inh, CYP2C9 activ)
Cc1nc(-c2ccc(NS(C)(=O)=O)cc2)cs1	none
Cc1ccc(S(=O)(=O)NNc2ccccc2)cc1	none
CCOC(=O)c1c(C)[nH]c(C)c1C(=O)CSc1nnnn1-c1ccccc1	CYP2C19 inhib 99, CYP2C9 inh 88
O=C(Nc1cccnc1Cl)C1c2ccccc2Oc2ccccc21	CYP2C19 inhib 70.5
Cc1ccccc1NCCNc1ccccc1C	CYP2C19 inhib 82.8
O=c1c2ccccc2nc(-c2ccoc2)n1CCc1ccccc1	CYP2C19 inhib 58, CYP2C9 inh 56
O=C(CCn1nnc2ccccc21)Nc1nnc(Cc2ccc(F)cc2)s1	none
O=C(COc1ccc(S(=O)(=O)NC2CCCCC2)cc1Cl)N1CCN(c2ccccc2)CC1	CYP2C19 inhib 67.8, CYP2C9 inh 100.1
O=C(Nc1nc(-c2cccs2)cs1)c1cccc(S(=O)(=O)N2CCCCC2)c1	CYP2C19 inhib 51, Cav32 inh -9.2, CYP2C9 inh 84
CC(=O)Nc1cccc(-c2nnc(-c3ccccc3)o2)c1	none
COc1ccc(CNC(=O)COC(=O)c2ccc3c(c2)OCCO3)cc1	none
CCOC(=O)C(CCCOc1cccc(OC)c1)C(=O)OCC	CYP2C19 inhib 90.5, CYP2C9 inh 82.5
Cc1snc(S(=O)(=O)Cc2ccccc2Cl)c1C#N	none
O=C(CSc1cn(Cc2ccccc2)c2ccccc12)N1CCOCC1	CYP2C19 inhib 87.8
COC(=O)C1(Cc2ccc(O)c(CC3OC3(C)C)c2)OC(=O)C(O)=C1c1ccc(O)cc1 (stereo not drawn)	none (no result: CYP2C19 activ, CYP2C19 inhib, CYP2C9 inh, CYP2C9 activ)
Cc1nc2sc(C(c3cccc(F)c3)N3CCOCC3)c(O)n2n1 (stereo not drawn)	none
O=C(Nc1nnc(-c2ccccc2)o1)c1nc2ccccc2s1	none (no result: CYP2C19 activ, CYP2C19 inhib, CYP2C9 inh, CYP2C9 activ)
CCOC(=O)Cc1c(C)nc2c(C#N)c[nH]n2c1=O	none
COc1ccc(OCc2nnnn2-c2ccccc2)cc1	CYP2C19 inhib 68.9
CCC(C)NS(=O)(=O)c1cccs1 (stereo not drawn)	none
CC(=O)Nc1sc2c(c1C(c1ccccc1)N1CCOCC1)CCCC2 (stereo not drawn)	Cav32 inh -6.3
COC(=O)c1ccc(CSc2ncnc3c2nnn3-c2ccc(OC)cc2)o1	CYP2C19 inhib 51.9, CYP2C9 inh 56.1
Cc1ccc(OCC(=O)N/N=C/c2ccc([N+](=O)[O-])o2)cc1	none
O=C(CCCC(=O)N(CC(=O)NC1CCCC1)Cc1ccc2c(c1)OCO2)Nc1ccccn1	CYP2C19 inhib 60, CYP2C9 inh 60
CC12CCC(C(=O)Nc3ccc(SC(F)F)cc3)(CC1=O)C2(C)C (stereo not drawn)	none
C=CCNC(=O)c1onc(CSc2cccc3ccccc23)c1C(=O)O	CYP2C19 inhib 59, CYP2C9 inh 94
O=C(CCCc1nc2ccccc2s1)N1CCN(S(=O)(=O)c2cccs2)CC1	none
O=C(N[C@@H](Cc1ccc(O)cc1)C(=O)O)c1cccnc1	none (no result: CYP2C19 activ, CYP2C19 inhib, CYP2C9 inh, CYP2C9 activ)
O=C(NCC1COc2ccccc2O1)C1CCN(S(=O)(=O)c2cccc3nsnc23)CC1 (stereo not drawn)	CYP2C19 inhib 59
Cc1cccc(C)c1OCC(O)CN1CCC(CN2C(=O)c3cccc4cccc(c34)C2=O)CC1 (stereo not drawn)	CYP2C19 inhib 55, CYP2C9 inh 58
CC1CC(C)CN(CCCNC(=O)C2CCCN(c3nnc(N4CCCC4=O)s3)C2)C1 (stereo not drawn)	none
O=C(NCc1ccccc1)c1onc(CSc2ccc(F)c(F)c2)c1C(=O)NCc1ccccc1	none (no result: CYP2C19 activ, CYP2C19 inhib, CYP2C9 inh, CYP2C9 activ)
O=C(NCc1cccnc1)c1cccc(S(=O)(=O)N2CCOCC2)c1	CYP2C19 inhib 61.1
Cc1ccc(C(=O)Nc2ccc(Cc3ccncc3)cc2)cc1[N+](=O)[O-]	CYP2C19 inhib 91, CYP2C9 inh 90 (no result: Cav32 inh)
Cc1ccc(NC(=O)c2ccc(NS(=O)(=O)c3c(C)noc3C)cc2)cc1C	CYP2C9 inh 79
CC(C)(C)N1CC2([N+](=O)[O-])CN(C(C)(C)C)CC([N+](=O)[O-])(C1)C2	none
COC(=O)C1=C(N)Oc2cc(C)n(C)c(=O)c2C1c1ccc(Cl)c(Cl)c1 (stereo not drawn)	none
O=C(Nc1cc2c(cc1Cl)OCCCO2)c1ccccc1	none
CC(C)c1ccc(C2NC(=O)NC3=C2CCc2ccccc23)cc1 (stereo not drawn)	none (no result: Cav32 inh)
Cc1ccc(-c2noc(C3CCCN(S(=O)(=O)c4ccc5ccccc5c4)C3)n2)o1 (stereo not drawn)	none (no result: Cav32 inh)
CCOC(=O)c1cc(C)n(Cc2cccc(OC)c2OC)c1C	none
O=C(Nc1sccc1C(=O)NCc1ccco1)c1cccnc1	CYP2C9 inh 90
Cc1noc(C)c1S(=O)(=O)Nc1ccc(C(=O)NCCc2ccccc2)cc1	CYP2C9 inh 60
NC(=O)Cc1c[nH]c2cccc(O)c12	none
CC1CCCCC1NC(=O)Cn1ncc2ccccc21 (stereo not drawn)	none
